Compound activity: PubChem, National Center for Advancing Translational Sciences (NCATS)
aSyn rescue = rescues yeast growth from alpha-synuclein toxicity | Potency, µM (highest dose often 46.1 µM), inactives show at the highest dose growth rescue (activation), most hits filed as activators | AID 652106 | Yeast expressing alpha-synuclein, growth rescue, BacTiter-Glo, 24 h | actives 0.14% (n = 370,000); note: % of control where 0% means no effect; nearly all actives have a fitted effect of over 65% in size
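Galactose-induced alpha-syn yeast (OD600=0.02, raffinose-pregrown) + pinned cpd, 24 hr, 30 deg C; growth by BacTiter-Glo luminescence. Growth restoration scores as activation.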
AT treatment = potential ataxia-telangiectasia treatment | F2112 A-T fibroblasts, KAP-1 phosphorylation AlphaLISA; neocarzinostatin DNA damage 30 min before lysis | Potency, µM (doses to about 57.5 µM), for inactives: at the highest dose activation, usual class: activators | actives 0.19% (n = 320,000); note: % of control where 0% means no effect; nearly all actives have a fitted effect of over 45% in size
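hTERT-immortalized A-T patient fibroblasts (F2112), 500 cells/well in OPTI-MEM, 1% FBS, got compounds for 60 min, then NCS for 30 min at 37C. Lysates were then assayed for phospho-KAP-1 by AlphaLISA (anti-pKAP1 donor, anti-KAP1 acceptor beads), 6 hr at 25C.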
Glioma ERSR ind = ER stress response induction in glioma. U87-MG GRP78 promoter luciferase reporter, 16 h. actives 0.02% (n = 420,000). Potency, µM, for the others: at the top dose activation, most hits filed as activators; note: series mostly up to about 76 µM; % of control where 0% means no effect; nearly all actives have a fitted effect of over 35% in size
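Stably transfected U87-MG glioma cells carrying a GRP78-based luciferase sensor; 16 h compound incubation. Luminescence end-point read 10 min after Bright-Glo addition at room temperature.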
TDP-43 yeast inh = inhibitors of TDP-43 toxicity in yeast; TDP-43 expressing yeast growth rescue, BacTiter-Glo, 24 h; Potency, µM (highest dose often 46.1 µM), for the others: at the top dose growth rescue (activation), usual class: activators; actives 1.8% (n = 410,000); note: % of control where 0% means no effect; nearly all actives have a fitted effect of over 50% in size
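Growth rescue of TDP-43-toxic yeast measured as ATP luminescence (BacTiter-Glo). Cells grown to mid-log in raffinose, induced in galactose at OD600=0.02, exposed to compound 24 hr at 30 deg C.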
Mito fusion act = inhibitors of mitochondrial division or activators of mitochondrial fusion | actives 0.23% (n = 320,000) | Potency, µM (series often up to 46.1 µM), for the others: at the top dose growth rescue (activation), hits mostly activators | S. cerevisiae fusion-defective mutant growth rescue, CellTiterGlo 48 h; note: % of control where 0% means no effect; nearly all actives have a fitted effect of over 45% in size
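Growth-rescue viability read-out: after 48 h at the non-permissive 37C in glycerol/ethanol YPEG, yeast mitochondrial fusion mutants are measured by CellTiterGlo luminescence; compounds (23 nl pinned per well) restoring growth score as division inhibitors or fusion activators.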
Abeta rescue = restores growth of yeast expressing A-beta42 peptide; Potency, µM (doses to about 46.1 µM), hits mostly activators; yeast expressing A-beta42, growth rescue, OD600, 48 h; response scale: 0% DMSO, 100% iron-clioquinol control; AID 1347071; actives 0.063% (n = 410,000); note: nearly all actives have a fitted effect of over 55% in size
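Yeast A-beta toxicity model in growth medium with pinned compounds, 48 h at 30 C; growth read as absorbance at 600 nm. Normalized to FeCl3/clioquinol equimolar mix (positive) and DMSO (negative).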
Numbers without * were called inactive; i = inactive; ? = inconclusive; nt = no result given; ! = repeats disagree; [ ] = dose if it differs, or a comment. Sampled rows, rich in hits. Any-hit rate of the full collection: about 2.1%. Calls come from the whole dose curve; as a rule, active = well fitted curve in the direction sought with a large enough effect; inconclusive = small, poorly fitted or top-dose-only effect, or another doubt; inactive = no such curve, though single readings can be large; an effect the other way counts as inactive or inconclusive. Potency is the fitted concentration of half-maximal effect.

SMILES | aSyn rescue | AT treatment | Glioma ERSR ind | TDP-43 yeast inh | Mito fusion act | Abeta rescue
O=C(c1ccc(Cl)cc1)c1cc(-c2ccccn2)c(N2CCOCC2)s1 | 5.3% | 1.1% | -6.9% | 14.1µM* | 2.1% | i
CC(=O)c1sc(Nc2ccc3c(c2)OCO3)nc1C | 29.6% | nt | 1.6% | 12.6µM* | nt | i
O=C(NCC1CCC2(CCN(Cc3cccn3-c3ccc(Cl)cn3)CC2)O1)c1ccccc1 (stereo unspecified) | nt | nt | -5.6% | nt | nt | nt
CCC(C)NC(=O)c1c(N)n(/N=C/c2cccnc2)c2nc3ccccc3nc12 (stereo unspecified) | 4.2% | 9.5% | 0.4% | 14.1µM* | 0.0% | i
CCc1nnc(NC(=O)c2nc(SCc3ccc(F)cc3)ncc2Cl)s1 | nt | nt | 2.5% | 15.8µM* | nt | i
Clc1ccccc1CSc1nnc(-c2ccncc2)o1 | 7.1% | 5.2% | 4.5% | 10µM* | -2.3% | i
S=c1[nH]nc(C2CCCCC2)n1/N=C/c1ccccc1Br | -14.0% | 6.2% | -2.9% | ? | -11.9% | i
c1ccc(-c2csc(Nc3ccc4c(c3)OCO4)n2)cc1 | -1.3% | nt | -5.3% | 14.1µM* | nt | i
CC(C)(C)c1ccc(S(=O)(=O)NC(=O)C2(C)CCN2C(=O)C2(c3ccccc3)CC2)cc1 (stereo unspecified) | 7.2% | nt | -3.3% | 17.8µM* | nt | i
CCC1(C2CCN(Cc3ccc(OC)cc3)CC2)NC(=O)N(CC2COc3ccccc3O2)C1=O (stereo unspecified) | nt | nt | -5.5% | nt | nt | nt
COc1ccc(C(=O)NNC(=S)NC(=O)C(C)(C)C)cc1 | ? | 13.8% | ? | -59.9% | -10.8% | 5.62µM*
COc1ccc(OC)c(C(=O)CSc2ncc3c(n2)-c2ccccc2N(Cc2ccccc2C)S3(=O)=O)c1 | nt | nt | -4.2% | 2.3% | nt | i
O=C(NC1CCSc2ccccc21)c1cccc([N+](=O)[O-])c1 (stereo unspecified) | 0.2% | 4.7% | 7.2% | 12.6µM* | 1.7% | i
COCc1cccc(-c2csc(C(O)c3ccc(F)c(OC)c3)n2)c1 (stereo unspecified) | 10.5% | nt | 3.5% | ? | nt | ?
Cc1ccc(NC(=O)c2ccc(Cn3cc(Br)cn3)o2)cc1 | -9.8% | nt | -4.1% | 15.8µM* | 13.9% | i
CN(CCc1ccccc1)C(c1ccnc2ccccc12)c1nnnn1-c1ccc2c(c1)OCCO2 (stereo unspecified) | 1.0% | nt | nt | 35.5µM* | nt | i
Cc1nc(NCc2cccc3c2OCO3)sc1-c1ccn(CC2CCCN(C)C2)n1 (stereo unspecified) | nt | nt | 4.5% | nt | nt | nt
Cc1ccc2c(c1)N(C(=O)CCC(=O)Nc1ccc(F)cc1F)CC(C)O2 (stereo unspecified) | nt | nt | -4.3% | 14.2% | nt | i
COCCNC(=O)c1c(N)n(-c2cccc(C)c2)c2nc3ccccc3nc12 | 14.1% | 3.55µM* | -5.8% | 25.6% | -15.2% | i
CC(=O)c1sc(=S)n(Cc2ccccc2)c1C | 0.4% | -5.6% | -4.2% | 12.6µM* | 12.5% | i
Cc1cc(C)c(C)c(OCc2nc(-c3cccnc3)no2)c1 | nt | -0.1% | -2.6% | -13.6% | 0.9% | i
Cc1ccc(CSCCNC(=O)CSCc2ccc([N+](=O)[O-])cc2)cc1 | 4.6% | 2.9% | 3.7% | 20.4% | 28.1% | i
Cn1nnc2c(N3CCN(c4cccc(Cl)c4)CC3)ncnc21 | nt | nt | -2.2% | 6.8% | nt | i
O=C(N/N=C/c1cc([N+](=O)[O-])ccc1O)Nc1ccccc1 | 1.4% | -0.1% | 3.6% | 14.7%[9.22 µM] | -5.8% | i
CCOc1ccccc1NC(=O)Cn1c(=O)n(Cc2ccc(OC)cc2)c(=O)c2oc3ccccc3c21 | nt | nt | -2.4% | -1.6% | nt | i
SMILES | aSyn rescue | AT treatment | Glioma ERSR ind | TDP-43 yeast inh | Mito fusion act | Abeta rescue
O=C(c1cc(N2C(=O)C3C4CCC(C4)C3C2=O)ccc1Cl)N1CCN(c2ccc(F)cc2)CC1 (stereo unspecified) | 15.3% | 2.3% | 0.4% | -3.0% | 5.62µM* | i
S=C(Nc1cccc2ccccc12)Nc1cccc2ccccc12 | 11.0% | nt | 3.0% | 0.6% | nt | i
O=C(CCc1ccccc1)NNC(=O)c1ccc(Cl)cc1 | 6.1% | 3.9% | -3.5% | -1.3% | -0.8% | i
COc1ccc(C(C)=O)cc1COC(=O)c1ccc(OCc2c(C)noc2C)cc1 | 3.9% | 2.6% | -12.5% | 11.6% | -5.0% | i
O=C(CNc1cccc(Cl)c1)NNC(=S)NCc1ccccc1 | -4.2% | -2.2% | -5.4% | -13.6% | 10.1% | i
CC(C)c1c(C(=O)N(C)Cc2cccc3ncccc23)cnn1-c1nccc(-c2ccccc2F)n1 | nt | nt | -4.7% | nt | nt | nt
Nc1ncnc2c1ncn2[C@@H]1O[C@H](C(=O)N2CCN(c3ccc(Cl)cn3)CC2)[C@@H](O)[C@H]1O | -3.8% | nt | -2.6% | 8.4% | nt | i
O=C(O)c1ccc(Nc2nc(-c3ccccc3)cs2)cc1 | 12.9% | 3.1% | -6.2% | 1.4% | 1.4% | i
Clc1cccc(N2CCN(Cc3nnc(-c4ccccc4)o3)CC2)c1 | 7.9% | -0.9% | 1.3% | 11.2µM* | ? | i
Cc1ncc2c(c1CNS(=O)(=O)c1cccs1)CCN(C(=O)/C=C/c1cc(F)cc(F)c1)C2 | nt | nt | -0.4% | nt | nt | nt
Cc1sc2ncnc(N(C)CCc3ccccn3)c2c1C | -10.5% | -9.1% | -3.2% | 16.2% | 0.0% | i
Cc1ccc(NC(=O)c2cc(S(=O)(=O)N3CCCC(C)C3)cn2C)c(Br)c1 (stereo unspecified) | nt | nt | -3.5% | 22.3% | nt | i
FC(F)(F)c1nnc2c(Sc3ccccn3)nc3ccccc3n12 | -1.8% | -10.2% | 12.1% | 15.8µM* | -3.3% | i
COc1ccc(C/C(N)=N/OC(=O)Cc2ccccc2)cc1 | -1.8% | 6.1% | -7.1% | 15.8µM* | 1.7% | i
CCN1CCCC1CNC(=O)c1cnn(-c2nccc(-c3ccc(C)o3)n2)c1C1CC1 (stereo unspecified) | nt | nt | -3.5% | nt | nt | nt
Cc1sc2ncnc(N(C)Cc3cccs3)c2c1C | 11.9% | -2.3% | 0.1% | 12.6µM* | 6.2% | i
COC(=O)Cn1c(SCCOc2ccccc2Cl)nc2ccccc21 | nt | nt | -0.8% | 28.2µM* | nt | i
N#Cc1c(-c2ccc(Cl)cc2)nc2n(c1=O)CCCS2 | 2.4% | -5.7% | -0.5% | 11.2µM* | 3.8% | i
